Assay outcomes deposited in PubChem BioAssay by Milwaukee Institute for Drug Discovery.
The list is not random: actives were taken first. Their share in the collection is about 6.8%.
Cy5 interf NS3h – Cy5 fluorescence quenchers or enhancers, artefact control for HCV NS3 helicase inhibitor project, biochemical, ChemBridge library, Cy5 readout. Cy5-dT15 DNA with NS3h, fluorescence interference; actives lie on both sides; signal over control mean, under 1 quenches. fluorescence interference ratio at 100 µM. 6% of 16,000 active;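 active = compound fluorescence over control fluorescence at most 0.8, a quencher, or at least a set upper limit, an enhancer; inactive = ratio between 0.8 and the set upper limit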
HCV NS3h FP – HCV NS3 helicase inhibitors, primary screen, biochemical, fluorescence polarization, ChemBridge library | Hepatitis C virus NS3 helicase | NS3h Cy5-dT15 DNA binding | inhibition, % at 100 µM | 1.6% of 16,000 active | AID 687043, 2013;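 active = inhibition above the average over every tested compound plus 3 SD, cut at about 40% in these data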
Starred values were filed as active, the others as inactive.

SMILES | Cy5 interf NS3h | HCV NS3h FP
CCN(CC)C(=O)CN(c1ccc(C)cc1)S(C)(=O)=O | 1.03 | -0.6
Cc1ccc2oc(-c3cccc(N)c3C)nc2c1 | 0.56* | 8.7
CCCN1C(=O)/C(=C2\SC(N)=NC2=O)c2ccccc21 | 0.873 | 7.9
COc1nc(N/N=C/c2ccc3c(c2)OCO3)nc(N2CCOCC2)n1 | 1.05 | 31.3
COCCNC(=S)Nc1ccc(OC)cc1 | 0.768* | 7.7
CC1=NN(C(=O)c2ccc([N+](=O)[O-])cc2)C(O)(c2ccc(Cl)cc2)C1 (configuration not stated) | 0.98 | 18.2
O=C1c2ccccc2C(=O)C1(Nc1ccc(F)cc1)c1ccccc1 | 0.984 | 16.6
O=C(O)CCC(=O)Nc1ccc2nn(-c3ccccc3)nc2c1 | 1.01 | 3.0
CCN(CC)C(=S)SCC(=O)Nc1cc(C)ccc1C | 0.999 | 16.2
CCOc1ccc(S(=O)(=O)N2CCOCC2)cc1 | 1.06 | 1.3
Cc1cc(/C=C2\C(=O)NC(=O)N(c3ccccc3F)C2=O)c(C)n1-c1cccc([N+](=O)[O-])c1 | 0.964 | 9.8
C=CCc1cc(/C=C2\C(=O)NC(=O)N(c3ccc(Cl)cc3)C2=O)cc(OC)c1OCC(=O)O | 1.05 | 6.5
Cc1ccc(-c2ccc(/C=C3\SC(=S)NC3=O)o2)c([N+](=O)[O-])c1 | 0.886 | 20.0
O=C(Nc1ccc(O)cc1)c1ccc2c(c1)C(=O)N(c1ccc([N+](=O)[O-])cc1)C2=O | 0.65* | 0.0
COc1ccc(/C=C2/C(C)=C(C#N)c3nc(N)c(C#N)c(C)c32)cc1Br | 0.96 | 14.2
COc1ccc([N+](=O)[O-])cc1/C=C1\SC(=S)N(C2CCCCC2)C1=O | 0.999 | 0.0
Cc1cccc(/C(N)=N\OC(=O)c2ccc(I)cc2)c1 | 1.09 | 12.9
C/C(=N/N=C\c1ccccc1)C1C(=O)c2ccccc2C1=O | 0.684* | 0.3
Cc1ccc(-c2nc3cc(Cl)ccc3o2)cc1NC(=S)NC(=O)c1ccco1 | 1.04 | -8.5
CC(C)C(=O)Nc1ccc2oc(-c3cc(I)ccc3Cl)nc2c1 | 1.09 | -14.1
O=C(NCCCN1CCOCC1)c1cccc(Cl)c1 | 0.748* | 9.6
CCOc1cc(C=C2C(=O)NC(=O)NC2=O)ccc1OCc1ccc(Cl)cc1 | 0.402* | -15.4
O=[N+]([O-])c1ccc(-c2cc(-c3ccc(I)cc3)n[nH]2)cc1 | 1.2* | 4.5
O=C(Nc1ccc2nn(-c3ccccc3)nc2c1)C(Cl)(Cl)Cl | 0.689* | 2.2
O=c1oc(-c2cccc(F)c2)nc2ccc(Cc3ccc4nc(-c5cccc(F)c5)oc(=O)c4c3)cc12 | 0.769* | 19.8
SMILES | Cy5 interf NS3h | HCV NS3h FP
O=C(/C=C/c1ccco1)Nc1cc(Cl)ccc1C(=O)O | 0.9 | 62.8*
Cc1ccc(/C=C/C(=O)Nc2cccc(Br)c2)o1 | 0.964 | 1.4
C=CCc1c(C)nc2c(C)c(-c3ccc(C)cc3)[nH]n2c1=O | 1.13 | 20.1
Cc1cccc(/C(N)=N\OC(=O)c2ccc(C)c([N+](=O)[O-])c2)c1 | 1 | 13.0
O=C(Nc1ccc(F)c([N+](=O)[O-])c1)c1ccc2c(c1)OCCO2 | 0.87 | 22.1
O=Cc1ccc(OC(=O)c2ccccc2I)cc1 | 0.698* | 15.2
CCOc1cc(OCC)cc(C(=O)Nc2ccc3oc(-c4ccc(OC)cc4)nc3c2)c1 | 0.985 | 12.7
COc1ccc(C(=O)N2CCN(S(C)(=O)=O)CC2)cc1 | 1.06 | -1.8
COc1ccc(N2C(=O)/C(=C\c3ccsc3)SC2=S)cc1 | 1.01 | 15.4
CCOc1ccccc1NC(=O)c1cc([N+](=O)[O-])ccc1N1CCN(Cc2ccccc2)CC1 | 1.01 | 9.4
CCOC(=O)C1=C(O)/C(=C/c2ccc(O)cc2)SC1=Nc1cccc(Cl)c1 | 1.14 | 62.6*
CCOCCOC(=O)c1ccc(NC(=O)COc2cc(C)cc(C)c2)cc1 | 0.964 | 1.8
COc1cc(NC(=O)c2ccc(Cl)cc2Cl)ccc1NC(=O)c1ccco1 | 0.932 | 21.5
COc1ccc(-c2nnnn2C)cc1S(=O)(=O)Nc1cccc(C(F)(F)F)c1 | 0.868 | 12.0
S=C(S)N(CCN(Cc1cccs1)C(=S)S)Cc1cccs1 | 0.925 | 10.5
COCCCNC(=O)C(=O)NCCc1ccc(OC)cc1 | 0.74* | 13.3
Cc1ccc(/C(N)=N\OC(=O)c2cccc(C)c2)cc1 | 0.928 | 20.1
CC(C(=O)NCc1ccco1)N1C(=O)c2ccccc2C1=O (configuration not stated) | 1.07 | 3.6
N#Cc1cc(N=Cc2cccc(C=Nc3ccc(N)c(C#N)c3)c2)ccc1N | 1.23* | 7.3
Cc1ccc(OCCNc2cc(N3CCN(C)CC3)ccc2[N+](=O)[O-])cc1C | 0.606* | 21.3
CN1C(=O)/C(=C\c2ccccc2OCCOc2ccc([N+](=O)[O-])cc2)SC1=S | 0.937 | -6.2
Cc1ccc2c(-c3ccc([N+](=O)[O-])cc3)cc(=O)[nH]c2c1 | 0.62* | 1.2
CC(C)c1ccc(C2C(=C(O)c3ccccc3)C(=O)C(=O)N2CCN(C)C)cc1 (configuration not stated) | 0.973 | -2.8
CCCN1C/C(=C\c2ccccc2)C(=O)/C(=C/c2ccccc2)C1 | 1.05 | 4.6
Cc1nc2cc(Nc3nnc(-c4ccc(Cl)cc4)c4ccccc34)ccc2n1C | 0.672* | 12.9
SMILES | Cy5 interf NS3h | HCV NS3h FP
CCC1=NN(C(=O)c2ccccc2)C(O)(c2ccc(Br)cc2)C1 (configuration not stated) | 0.763* | 9.9
Cc1nc2c(=O)sc3ccccc3c2n1Cc1ccccc1 | 1.09 | 11.6
Cc1cc(=O)n2[nH]c(-c3cccs3)cc2n1 | 1.07 | 1.2
O=C(O)CCCNC(=O)c1cn(-c2ccccc2)nc1-c1ccccc1 | 1.01 | 0.7
O=C(CSc1nc2ccccc2o1)c1ccc2c(c1)Cc1ccccc1-2 | 0.644* | 1.2
O=C(O)c1ccc(NC(=NS(=O)(=O)c2ccccc2)c2ccccc2)cc1 | 0.987 | 6.7
Cc1ccc(NC(=O)/C(=C/c2ccccc2)c2ccccc2)cc1C | 0.654* | 14.2
CCOC(=O)c1ccc(NC(=O)CN(c2ccccc2OC)S(=O)(=O)c2ccccc2)cc1 | 1.03 | 6.8
COc1ccccc1N(CC(=O)N1CCOCC1)S(=O)(=O)c1ccccc1 | 1.11 | 0.6
O=C1NC(=O)C(=Cc2ccc(OCc3ccc(F)cc3)cc2)C(=O)N1 | 0.704* | -4.5
CN1CCN(C(=O)CCN2C(=O)/C(=C/c3cccs3)SC2=S)CC1 | 0.577* | 0.3
CCN(CC)c1ccc(NC(=O)c2cccc(Cl)c2Cl)cc1 | 1.07 | 6.9
N/C(Cc1ccc([N+](=O)[O-])cc1)=N/OC(=O)c1cccc(I)c1 | 1.14 | 13.6
Cc1ccc(-c2ccc(C=C3C(=O)NC(=O)NC3=O)o2)c([N+](=O)[O-])c1 | 0.721* | 41.3*
O=C(CCN1C(=O)c2ccccc2C1=O)NCc1ccccn1 | 0.966 | 6.7
CC(C)CCNC(=O)c1cccc([N+](=O)[O-])c1 | 1.04 | 16.6
O=C(CSc1nnc(-c2ccc(Cl)cc2Cl)o1)Nc1ccccc1 | 1.01 | 1.3
COc1cccc(NC(=O)COc2ccc(C)cc2C)c1 | 0.785* | 13.2
CC1CCN(S(=O)(=O)c2ccc(NC(=O)c3ccc([N+](=O)[O-])cc3)cc2)CC1 | 0.989 | -3.9
